# Results from PubChem BioAssay.
# The source made the active and inactive calls.
# How the values were obtained:
# [1] = test system: Plasmodium falciparum Sir2 (PF13_0152, Sir2A); test: Plasmodium falciparum Sir2A binding compounds – biochemical, small-molecule microarray, 635 nm fluorescence, primary screen (AID 1098); conditions: fluorescence 635 nm, higher = more signal;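 further: score merges spot fluorescence intensity with its signal-to-noise ratio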
# [2] = probe aDKK1 binding to arrayed compounds – biochemical, biotinylated probe, 635/667 nm fluorescence, primary screen (AID 1099); conditions: small-molecule microarray, higher = more signal;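 further: score merges 667nm spot fluorescence with signal to noise across triplicate slides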
# [3] = probe aCHRDL2 binding to arrayed compounds – biochemical, biotinylated probe, 635/667 nm fluorescence, primary screen (AID 1100); conditions: small-molecule microarray, higher = more signal
# [4] = change in splice reporter luminescence, either direction, cell-based, HEK293, spliceosome inhibition project, primary screen (AID 1101); conditions: HEK293 splicing luciferase reporter, 24 h, higher = more signal, called active from +8 up or from −8 down;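 further: HEK293 cells carrying a splicing-competent luciferase reporter gene; test concentration not given here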
# [5] = biological target: Fibroblast growth factor 10 (Homo sapiens) (UniProt O15520); test: compounds binding fibroblast growth factor 10 – biochemical, small-molecule microarray, 635 nm fluorescence, primary screen (AID 1102); conditions: FGF10 binding, fluorescence 635 nm, higher = more signal
# Fibroblast growth factor 10 (Homo sapiens), sequence (O15520 whole entry, looked up): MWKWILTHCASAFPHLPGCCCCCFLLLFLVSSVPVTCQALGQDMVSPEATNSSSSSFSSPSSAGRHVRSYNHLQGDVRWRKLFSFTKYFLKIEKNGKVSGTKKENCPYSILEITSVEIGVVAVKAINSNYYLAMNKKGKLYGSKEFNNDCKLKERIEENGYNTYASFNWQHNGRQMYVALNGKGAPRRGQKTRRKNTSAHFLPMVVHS
# [6] = test system: glycogen synthase kinase-3 (GSK3A per assay name; protocol says GSK3B); test: compounds binding glycogen synthase kinase-3 – biochemical, small-molecule microarray, 635 nm fluorescence, GSK3A, primary screen (AID 1103); conditions: fluorescence 635 nm, higher = more signal; further: the record names both GSK3A and GSK3B
# [7] = biological target: Epidermal growth factor receptor (Homo sapiens) (UniProt P00533); test: compounds binding epidermal growth factor receptor – biochemical, small-molecule microarray, 635 nm fluorescence, primary screen (AID 1104); conditions: EGFR binding, higher = more signal;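 further: score merges 667 nm emission intensity with spot signal to noise over triplicate slides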
# Epidermal growth factor receptor (Homo sapiens), sequence (P00533 whole entry, looked up): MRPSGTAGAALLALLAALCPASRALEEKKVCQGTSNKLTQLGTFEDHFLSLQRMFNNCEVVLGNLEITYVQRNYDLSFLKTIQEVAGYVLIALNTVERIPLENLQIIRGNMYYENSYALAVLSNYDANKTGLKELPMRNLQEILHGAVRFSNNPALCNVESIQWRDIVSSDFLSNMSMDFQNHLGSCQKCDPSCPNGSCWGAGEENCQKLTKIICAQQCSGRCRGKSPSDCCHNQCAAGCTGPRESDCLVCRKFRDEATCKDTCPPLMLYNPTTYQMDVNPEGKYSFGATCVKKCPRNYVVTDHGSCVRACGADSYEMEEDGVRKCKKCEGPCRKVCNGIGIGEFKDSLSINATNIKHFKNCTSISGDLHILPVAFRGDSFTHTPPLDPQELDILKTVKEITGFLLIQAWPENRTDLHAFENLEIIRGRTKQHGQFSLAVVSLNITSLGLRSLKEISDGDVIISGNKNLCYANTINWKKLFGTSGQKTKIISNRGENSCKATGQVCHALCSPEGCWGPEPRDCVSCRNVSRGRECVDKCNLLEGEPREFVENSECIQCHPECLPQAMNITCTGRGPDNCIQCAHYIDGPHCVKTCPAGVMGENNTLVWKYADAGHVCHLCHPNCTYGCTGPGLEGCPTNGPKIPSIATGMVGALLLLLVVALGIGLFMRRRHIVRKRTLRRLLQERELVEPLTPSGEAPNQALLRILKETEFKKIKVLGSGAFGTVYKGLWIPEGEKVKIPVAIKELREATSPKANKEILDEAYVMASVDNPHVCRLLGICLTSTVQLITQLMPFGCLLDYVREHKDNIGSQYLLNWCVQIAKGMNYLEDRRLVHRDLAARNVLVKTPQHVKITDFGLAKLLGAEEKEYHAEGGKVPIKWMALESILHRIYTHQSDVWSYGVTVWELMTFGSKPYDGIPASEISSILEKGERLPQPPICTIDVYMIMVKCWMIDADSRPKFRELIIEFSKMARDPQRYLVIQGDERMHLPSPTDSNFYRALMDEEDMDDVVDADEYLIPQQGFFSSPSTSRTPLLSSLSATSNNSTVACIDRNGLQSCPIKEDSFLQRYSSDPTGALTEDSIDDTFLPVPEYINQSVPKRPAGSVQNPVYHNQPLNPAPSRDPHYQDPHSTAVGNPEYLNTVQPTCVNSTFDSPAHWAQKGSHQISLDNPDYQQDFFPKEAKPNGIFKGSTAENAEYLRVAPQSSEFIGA
# [8] = biological target: Follistatin-related protein 3 (Homo sapiens) (UniProt O95633); test: compounds binding follistatin-related protein 3 – biochemical, small-molecule microarray, 635 nm fluorescence, primary screen (AID 1105); conditions: FSTL3 binding, higher = more signal;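 further: score merges emission near 667 nm and signal to noise per printed spot across three slides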
# Follistatin-related protein 3 (Homo sapiens), sequence (O95633 whole entry, looked up): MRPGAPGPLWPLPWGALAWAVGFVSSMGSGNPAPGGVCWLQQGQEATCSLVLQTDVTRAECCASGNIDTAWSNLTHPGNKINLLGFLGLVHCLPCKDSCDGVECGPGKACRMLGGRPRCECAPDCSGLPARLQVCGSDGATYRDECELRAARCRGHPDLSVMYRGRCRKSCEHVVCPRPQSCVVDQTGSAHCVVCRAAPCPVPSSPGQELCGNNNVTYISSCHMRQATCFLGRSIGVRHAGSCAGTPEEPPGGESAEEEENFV
# [9] = biological target: Dickkopf-related protein 1 (Homo sapiens) (UniProt O94907); test: small molecules binding DKK1 protein – biochemical, small-molecule microarray, 635 nm fluorescence scan, primary screen (AID 1106); conditions: higher = more signal;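 further: score merges emission near 667 nm with signal to noise over three replicate slides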
# Dickkopf-related protein 1 (Homo sapiens), sequence (O94907 whole entry, looked up): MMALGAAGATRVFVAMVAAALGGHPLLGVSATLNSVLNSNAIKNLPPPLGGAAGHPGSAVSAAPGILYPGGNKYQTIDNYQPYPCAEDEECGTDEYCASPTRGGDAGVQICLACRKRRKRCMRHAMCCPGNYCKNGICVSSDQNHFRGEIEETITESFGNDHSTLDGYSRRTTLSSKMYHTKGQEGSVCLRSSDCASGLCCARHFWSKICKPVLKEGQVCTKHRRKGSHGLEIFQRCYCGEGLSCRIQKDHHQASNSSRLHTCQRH
# [10] = test system: Inhibin beta A chain (activin A); test: small molecules binding activin A – biochemical, small-molecule microarray, 635 nm fluorescence scan, primary screen (AID 1107); conditions: INHBA, higher = more signal;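 further: mouse activin A protein probed at 4.33 µg/mL on printed slides; score merges bound-protein fluorescence near 667 nm with spot signal-to-noise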
# [11] = test system: Human papillomavirus type 1a protein E7 (residues 44-93); test: small molecules binding HPV E7 44-93 – biochemical, small-molecule microarray, residues 44-93, 635 nm fluorescence, primary screen (AID 1108); conditions: fluorescence 635 nm, higher = more signal;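 further: E7 fragment applied at 1 µg/mL in TBST for 1 h at 4 C; score combines spot fluorescence with its signal to noise ratio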
# [12] = hepatitis C replication reporter changes, two-sided – Huh7 cells, luciferase reporter, HCV replication inhibitor project, primary screen (AID 1109); conditions: Huh7 HCV replicon luciferase reporter, 48 h; higher = more signal;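 further: huh7 hepatoma cells harbouring a luciferase neomycin HCV replicon reporter; luciferase luminescence as measure of HCV replicon replication; test concentration not given here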
# [13] = biological target: Left-right determination factor 2 (Homo sapiens) (UniProt O00292); test: small molecules binding LEFTY2 protein – biochemical, small-molecule microarray, 635 nm fluorescence scan, primary screen (AID 1110); conditions: higher = more signal
# Left-right determination factor 2 (Homo sapiens), sequence (O00292 whole entry, looked up): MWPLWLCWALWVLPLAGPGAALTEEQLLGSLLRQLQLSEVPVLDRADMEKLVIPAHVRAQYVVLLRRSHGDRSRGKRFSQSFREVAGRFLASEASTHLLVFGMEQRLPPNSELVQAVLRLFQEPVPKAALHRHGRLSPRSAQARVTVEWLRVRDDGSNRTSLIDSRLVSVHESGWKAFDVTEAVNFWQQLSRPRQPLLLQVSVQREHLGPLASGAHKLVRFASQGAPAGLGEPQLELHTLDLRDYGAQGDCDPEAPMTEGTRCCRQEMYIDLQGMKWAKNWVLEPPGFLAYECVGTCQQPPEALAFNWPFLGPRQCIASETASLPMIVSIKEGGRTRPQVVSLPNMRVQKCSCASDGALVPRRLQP
# [14] = biological target: Calmodulin-1 (Homo sapiens) (UniProt P0DP23); test: small molecules binding calmodulin-1 with EGTA – biochemical, small-molecule microarray, Cy5-labelled CALM1, profiling panel (AID 1111); conditions: Cy5-CALM1 binding fluorescence, higher = more signal;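 further: labelled calmodulin applied in Tris saline Tween buffer holding calcium plus EGTA and DTT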
# [15] = biological target: Calmodulin-1 (Homo sapiens) (UniProt P0DP23); test: small molecules binding Ca-loaded calmodulin-1 – biochemical, small-molecule microarray, Cy5-labelled CALM1, plus calcium, artefact control for SMM control-protein annotation, profiling panel (AID 1112); conditions: Cy5-CALM1 binding fluorescence, higher = more signal;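 further: score merges spot fluorescence with signal to noise from triplicate slides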
# [16] = probe aWnt5a binding to arrayed compounds – biochemical, biotinylated probe, 635/667 nm fluorescence, primary screen (AID 1113); conditions: small-molecule microarray, higher = more signal;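 further: score merges 667 nm fluorescence intensity with signal-to-noise per printed feature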
# [17] = probe aShh binding to arrayed compounds – biochemical, biotinylated probe, 635/667 nm fluorescence, primary screen (AID 1114); conditions: small-molecule microarray, higher = more signal;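 further: probe is biotin-labelled aShh protein from a stem cell growth factor screen; measures binding of labelled protein to compounds printed on the slide; score merges feature fluorescence at 667 nm with signal-to-noise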
# [18] = probe aNog binding to arrayed compounds – biochemical, biotinylated probe, 635/667 nm fluorescence, primary screen (AID 1115); conditions: small-molecule microarray, higher = more signal;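 further: probe is biotinylated aNog protein used at 0.15 µg/mL for 1 h at 4 C; z-score combines 667 nm fluorescence of each spot with its signal to noise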
# [19] = biological target: Torsin-1A-interacting protein 1 (Homo sapiens) (UniProt Q5JTV8); test: compound microarray binding of lysate hLAP1 – cell lysate, small-molecule microarray, COS7 lysate, 635/667 nm fluorescence, primary screen (AID 1116); conditions: 635 nm fluorescence, higher = more signal
# Torsin-1A-interacting protein 1 (Homo sapiens), sequence (Q5JTV8 whole entry, looked up): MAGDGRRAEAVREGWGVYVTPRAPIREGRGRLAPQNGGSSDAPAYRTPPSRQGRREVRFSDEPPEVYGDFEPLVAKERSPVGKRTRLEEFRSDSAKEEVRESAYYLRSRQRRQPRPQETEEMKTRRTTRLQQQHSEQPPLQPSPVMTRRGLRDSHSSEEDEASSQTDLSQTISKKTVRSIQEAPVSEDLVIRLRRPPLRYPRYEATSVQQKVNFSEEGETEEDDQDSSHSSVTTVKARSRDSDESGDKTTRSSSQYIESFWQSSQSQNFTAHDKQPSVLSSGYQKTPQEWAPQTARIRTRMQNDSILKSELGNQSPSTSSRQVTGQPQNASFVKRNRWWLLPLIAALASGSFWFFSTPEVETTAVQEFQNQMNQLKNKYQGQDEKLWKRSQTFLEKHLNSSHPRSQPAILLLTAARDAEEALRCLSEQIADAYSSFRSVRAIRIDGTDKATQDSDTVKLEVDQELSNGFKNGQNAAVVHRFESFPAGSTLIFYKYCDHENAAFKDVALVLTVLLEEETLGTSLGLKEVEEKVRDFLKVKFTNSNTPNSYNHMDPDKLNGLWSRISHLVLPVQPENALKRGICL
# [20] = biological target: Alpha-bungarotoxin (Bungarus multicinctus) (UniProt P60615); test: compounds binding labelled alpha-BTX control protein – biochemical, small-molecule microarray, Alexa647 label, 635/667 nm fluorescence, artefact control for SMM control protein annotation, profiling panel (AID 1117); conditions: alpha-BTX-A647 binding fluorescence, higher = more signal
# Alpha-bungarotoxin (Bungarus multicinctus), sequence (P60615 whole entry, looked up): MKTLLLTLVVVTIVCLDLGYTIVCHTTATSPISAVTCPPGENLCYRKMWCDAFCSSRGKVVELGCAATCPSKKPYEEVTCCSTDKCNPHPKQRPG
Structure (SMILES),composite z-score [1],composite z-score [2],composite z-score [3],z-score [4],composite z-score [5],composite z-score [6],composite z-score [7],composite z-score [8],composite z-score [9],composite z-score [10],composite z-score [11],z-score [12],composite z-score [13],composite z-score [14],composite z-score [15],composite z-score [16],composite z-score [17],composite z-score [18],composite z-score [19],composite z-score [20]
C=C(C(=O)CC[C@@H](OC(C)=O)c1ccc(OCCO)cc1)C(C)C,0.167,-0.0523,0.104,1.02 (inactive),1.57,-0.117,-0.544,-0.152,-0.207,0.815,0.522,-1.88,-0.384,-0.43,-0.908,0.117,-0.0866,0.365,0.159,0.227
CCOC(=O)C1=CC[C@@H](c2cccc(Cl)c2)N(S(=O)(=O)c2ccc(C)cc2)[C@H]1c1ccc(C#N)cc1,1.06,0.855,0.252,-0.201 (inactive),0.841,1.32,0.36,1.41,0.49,0.582,1.41,-1.95,0.838,1.55,0.736,0.0266,0.0638,0.978,1.32,1.39
O=S(=O)(NCCCO)c1ccc(Br)cc1,0.373,0.101,0.248,-1.03 (inactive),0.568,0.309,0.598,0.175,-0.0155,0.363,0.54,-0.164,0.548,0.873,0.698,0.0251,-0.138,-0.122,0.365,0.284
C=CCC(OC(C)=O)[C@@H]1[C@@H](N(Cc2cc3ccccc3o2)C(=O)c2ccc(C)cc2)c2cc(OCCCO)ccc2N1C(=O)c1ccc(-c2ccccc2)cc1 (stereo not given in full),-0.433,-0.228,0.118,-3.23 (inactive),0.161,-0.291,0.0009,0.363,0.111,1.32,0.182,-1.67,0.36,-0.259,0.544,-0.0529,0.0141,-0.374,0.285,0.169
COCCCNC(=O)[C@@]1(C)c2ccccc2C(=O)N(Cc2ccccc2)[C@H]1c1ccc(CO)cc1,1.43,-0.0769,1.02,-0.626 (inactive),-0.398,-0.595,-0.848,-1.03,-1.76,-0.79,1.38,-1.86,-2.9,-0.652,-0.634,-0.124,0.0284,-0.255,1.64,-0.564
COC(=O)C(CC#Cc1ccc2c(c1)[C@]1(C(=O)N2)[C@H](C(=O)N2CCCCCCC2)[C@H]2C(=O)O[C@H](c3ccccc3)[C@H](c3ccccc3)N2[C@@H]1c1ccccc1OCCO)C(=O)OC,2.14,3.1,1.75,0.13 (inactive),1.47,1.47,1.96,1.73,2.58,1.79,1.6,-1.88,1.8,3.11,1.85,1.59,3.17,3.79,6.01,4.45
COCCCNC(=O)[C@@]1(Cc2ccccc2I)c2ccccc2C(=O)N(Cc2ccccc2)[C@H]1c1ccc(CO)cc1,-0.67,-0.113,0.394,-0.356 (inactive),-1.25,-1.43,-2.16,-1.56,-1.41,-1.59,0.609,-1.38,-2.53,-0.387,0.239,-0.232,-0.0146,0.0327,0.258,-1.4
O=C(NCC(F)(F)F)[C@@H]1c2ccccc2C(=O)N(Cc2ccccc2)[C@H]1c1ccc(CO)cc1,1.68,0.443,1.05,0.999 (inactive),-0.308,-0.409,-1.31,-1.12,-1.46,-0.296,0.337,-0.32,-1.78,-0.189,0.621,-0.158,-0.0849,0.0056,-0.236,-0.846
CN(C)CCCC[C@@H]1NC(=O)[C@H]2C[C@@H](C(=O)NCCCCCNC(=O)CS)[C@@H](c3ccc(O)cc3)N2C1=O,0.133,0.0417,0.308,1.1 (inactive),-1.2,-0.53,-0.483,-1.39,-0.653,0.0182,-0.781,0.579,-1.34,-0.0462,0.586,-0.124,-0.0396,-0.0793,0.172,0.808
C=CCNC(=O)[C@H]1[C@@H]2C(=O)O[C@@H](c3ccccc3)[C@@H](c3ccccc3)N2[C@@H](c2ccc(OCCO)cc2)[C@]12C(=O)N(C(=O)OCCOC)c1ccc(C#CC3(O)CCCCCC3)cc12,1.55,0.456,0.33,-0.569 (inactive),1.42,1.31,1.02,1.48,1.23,1.18,1.18,-2.07,1.2,0.494,-0.12,0.0342,-0.0035,1.7,1.07,1.52
[N-]=[N+]=Nc1ccccc1[C@H]1OC(c2ccc(OCCCO)cc2)=N[C@@]1(CCS(=O)(=O)c1ccccc1)C(=O)N1CCOCC1,1.5,1.8,1.46,-0.829 (inactive),1.26,1.16,0.211,0.924,-0.169,0.891,0.946,0.384,0.52,2.15,1.24,0.318,1.39,1.28,2.1,3.35
